This note sets out measurements from PubChem BioAssay AID1626 (SRMLSC, 2009).

SMILES strings stand for the structures. Among all 220,000 compounds or so, about 2,000 (0.91%) were called active. Another 2% or so got no clear call; they are omitted. No stated cut-off is given here; in the data, inconclusive means inhibition above about 80% without an active follow-up result; inactive means below that; test concentration not stated here. These entries were drawn from the full list. Potency and affinity values are given separately.

The nature of this experiment: M. tuberculosis H37Rv growth inhibitors, H37Rv strain (AID 1626).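 Further: bacteria incubated seven days before Alamar blue readout; 0% = bacteria only wells and 100% = bacteria with antibiotic wells.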 The following applies: stronger effect = higher value, concentration not given here.
For `CC(C)C(=O)N1CCN(c2ccc([N+](=O)[O-])cc2Cl)CC1`, the inhibition is 0.58% (inactive).
For `COc1ccc(/C=N/NC(=O)C(C)n2nnc3ccccc32)cc1OC` (centres undefined), the inhibition was -3.28% (inactive).
As for `C=CCN1C(=O)C(Cc2ccc(OC)cc2)S/C1=N\N=C\c1cccs1` (centres undefined), the inhibition is -5.41% (inactive).
For the compound `COc1ccc(OC)c(C(=O)c2ccc(C(=O)N3CCCCC3)cc2)c1`, the inhibition is -2.08% (inactive).
Consider `Cc1cccc2c1NC(=O)/C2=C\C(=O)c1cccs1`, for which the inhibition is 12.6% (inactive).
With `Cc1cc(Br)c2c(c1)/C(=C/C(=O)c1cccs1)C(=O)N2`, the inhibition is 79.9% (inactive).
Regarding `CCc1ccc2c(c1)C(O)(CC(=O)c1cccs1)C(=O)N2` (centres undefined), the inhibition is 3.05% (inactive).
`O=C(/C=C1\C(=O)Nc2ccccc21)/C=C1\C(=O)Nc2ccccc21`: the inhibition was 9.02% (inactive).
For the compound `Cn1c(N)c(C(=O)COC(=O)C2CC(=O)N(Cc3ccccc3)C2)c(=O)n(C)c1=O` (centres undefined), the inhibition was 0.39% (inactive).
`CC(C)(C)Nc1nc(SCC(=O)Nc2ccccc2)nc(N2CCOCC2)n1`: the inhibition is -1.07% (inactive).
The value for `O=C(Nc1ccccc1)c1ccn[nH]1` was -7.96% (inactive); that for `COc1ccccc1CNc1ncnc2cc(Cl)ccc12` was -2.22% (inactive); that for `CC(C)N1CCC(N2CCN(C/C=C/c3ccccc3)CC2CCO)CC1` (centres undefined) was -1.35% (inactive).
With `Cc1ccc(C(c2nnnn2C(C)(C)C)N2CCN(C3CCCC3)CC2)cc1` (centres undefined), the inhibition was -4.57% (inactive).
Then `Cc1cc(C)c(-c2cc(NC(=O)CSc3nncn3C)n(-c3ccccc3)n2)cc1C`, with 5.63% (inactive); and `CCOC(=O)C1=C(CC)Nc2ccccc2N=C1NC(=O)Nc1ccccc1OC`, with 5.38% (inactive); and `CCOC(=O)C1=C(CC)Nc2ccccc2N=C1NC(=O)c1cc(S(=O)(=O)N(C)C)ccc1Cl`, with 5.31% (inactive).
The value for `Cc1ccc(SCc2cc(=O)[nH]c(/N=C(\N)Nc3cccc4ccccc34)n2)cc1` was 2.6% (inactive); that for `CC1(C)CC(=O)C2=C(C1)NC1=C(C(=O)c3ccccc31)C2c1ccc(Cl)cc1` (centres undefined) was 44.9% (inactive).
On to `Cc1ccc(C2C3=C(CC(C)(C)CC3=O)NC3=C2C(=O)c2ccccc23)cc1` (centres undefined), for which the inhibition was 9.84% (inactive).
Take `CC1(C)CC(=O)C2=C(C1)NC1=C(C(=O)c3ccccc31)C2c1cccnc1` (centres undefined): the inhibition is 11.2% (inactive).
Regarding `CC1(C)CC(=O)C2=C(C1)NC1=C(C(=O)c3ccccc31)C2c1ccc(O)cc1` (centres undefined), the inhibition is 7.92% (inactive).
Then `CC1(C)CC(=O)C2=C(C1)NC1=C(C(=O)c3ccccc31)C2c1ccccc1` (centres undefined), with 14.8% (inactive).
On to `COc1cc(C2C3=C(CC(C)(C)CC3=O)NC3=C2C(=O)c2ccccc23)ccc1O` (centres undefined), for which the inhibition was 2.3% (inactive).
With `CCN(CC)S(=O)(=O)c1cccc(C(=O)N/N=C2\CCCC(=O)C2)c1`, the inhibition was -9.95% (inactive).
Consider `CCNc1nc(SCCOc2ccc(Br)cc2)nc(N(C)C)n1`, for which the inhibition was -0.8% (inactive).
In the case of `Cc1nn(C)c(C)c1S(=O)(=O)N1CCC(C(=O)NCCC2=CCCCC2)CC1`, the inhibition was -9.44% (inactive).
The value for `Cc1ccc(C)c(-c2cc(C(=O)Nc3cccc(C(=O)O)c3)c3ccccc3n2)c1` was 2.58% (inactive); that for `COc1ccc(/C=C/C2=NN(Cc3ccccc3)C(=O)CC2)cc1` was -0.13% (inactive).
Turning to `Cc1cc(N2CCN(C)CC2)nc(-c2ccccc2O)n1`, the inhibition is -1.49% (inactive).
Take `Cc1cccc(OCC(=O)Nc2cccc(-c3nnc(-c4ccccc4)o3)c2)c1C`: the inhibition is 3.74% (inactive).
Regarding `O=C(Nc1ccc(-c2nc3cc(Cl)ccc3c(=O)o2)cc1)c1ccco1`, the inhibition is 9.67% (inactive).
In the case of `O=C(Nc1ccc2nc(-c3ccccc3)oc2c1)c1ccco1`, the inhibition is -2.22% (inactive).
For `COc1ccc(-c2nc3ccccc3c(=O)o2)cc1OC`, the inhibition was 12.4% (inactive).
Take `O=C(COc1ccccc1)Nc1cccc(-c2nnc(-c3ccccc3)o2)c1`: the inhibition is 14.9% (inactive).
Consider `CC(C)C(=O)Nc1cccc(-c2nc3ccccc3c(=O)o2)c1`, for which the inhibition is 0.23% (inactive).
On to `CCOc1ccc(-c2nc3ccccc3c(=O)o2)cc1`, for which the inhibition was 3.93% (inactive).
In the case of `CCC(=O)Nc1ccc(-c2nnc(-c3ccccc3)o2)cc1`, the inhibition is 5.07% (inactive).
As for `O=C1CC(c2ccc(Br)cc2)NC(c2ccc(Br)cc2)C1c1ccccc1` (centres undefined), the inhibition is 15.2% (inactive).
In the case of `Nc1cc(-c2ccccc2)nn1S(=O)(=O)c1ccc(Br)cc1`, the inhibition is 12.3% (inactive).
Then `COc1cc(SC)ccc1C(=O)Nc1ccc(C)cc1C`, with 2.28% (inactive); and `Cc1onc(-c2ccccc2)c1C(=O)N1CCN(C)CC1`, with -7.83% (inactive).
For `Cc1cc(C(=O)N/N=C2\CC(=O)c3ccccc32)c(C)n1-c1ccccc1`, the inhibition was -0.53% (inactive).
`COc1ccc(/C=N/NC(=O)CC2N=C(Cc3ccccc3)NNC2=O)cc1OC` (centres undefined): the inhibition is -1.24% (inactive).
As to `O=C(Oc1c(Cl)cc(Cl)c2ccccc12)N1CCCCC1`, the inhibition was 11.7% (inactive).
In the case of `NC(=O)CCC(NC(=O)c1ccc(Cl)cc1)C(=O)O` (centres undefined), the inhibition was 2.33% (inactive).
For the compound `COc1ccc(NC(=O)CCN2C(=O)[C@@H]3[C@H](C2=O)[C@H]2C=C[C@@H]3C2)cc1`, the inhibition is -1.56% (inactive).
The value for `CCCC(=O)Nc1cccc(-c2nc3ccccc3o2)c1` was 5.23% (inactive); that for `CC(C)(C)C(=O)Nc1cccc(-c2nc3ccccc3c(=O)o2)c1` was 70.7% (inactive).
The value for `COc1ccc(-c2nc3ccccc3c(=O)o2)cc1` was 11.6% (inactive).
Consider `O=C1C2C3C=CC(C3)C2C(=O)N1c1ccc(-c2nc3ccccc3o2)cc1` (centres undefined), for which the inhibition is 0.58% (inactive).
The value for `CC(=O)Nc1cccc(-c2nc3ccccc3c(=O)o2)c1` was 9.37% (inactive).
Take `O=C(Nc1ccc(-c2nc3ccccc3o2)cc1)c1ccc(N2C(=O)C3C4C=CC(C4)C3C2=O)cc1` (centres undefined): the inhibition is 3.15% (inactive).
For the compound `COc1ccc(C2C(Oc3ccccc3)C(=O)N2c2ccc(C)c(C)c2)cc1OC` (centres undefined), the inhibition was 4.9% (inactive).
Regarding `Fc1ccc(CNC(=S)NC2CCCC2)cc1`, the inhibition was 2.21% (inactive).
The value for `CCc1cc(C(=O)OC)c(NC(=O)CC2SC(N)=NC2=O)s1` (centres undefined) was 3.51% (inactive); that for `CC(=O)N1CCN(c2ccc(N=Cc3c(O)n(-c4ccc(Cl)cc4)c(=O)[nH]c3=O)cc2)CC1` was -7.57% (inactive).
Consider `COc1ccccc1CCc1nnc(CCC(=O)NC(C)Cc2cccc(C)n2)o1` (centres undefined), for which the inhibition is -7.73% (inactive).
For `CCOc1cc(/C=C2\SC(=N)N(c3nonc3N)C2=O)ccc1OCCN1CCOCC1`, the inhibition was 4.53% (inactive).
`COc1ccc(/C=C2\SC(=N)N(c3ccc(F)cc3)C2=O)cc1OC`: the inhibition is -3.05% (inactive).
Consider `CCOc1cc(/C=C2\SC(=N)N(c3nonc3N)C2=O)ccc1OCC(N)=O`, for which the inhibition is 4% (inactive).
For the compound `COc1cc(/C=C2\SC(=N)N(c3ccc(F)cc3)C2=O)ccc1O`, the inhibition is 7.97% (inactive).
For `CCN1C(c2ccccc2)=C(c2ccccc2)S/C1=C\C=C1/SC(=S)N(C)C1=O`, the inhibition was 3.07% (inactive).
In the case of `Cc1cccnc1-n1c(CN2C(=O)c3ccccc3C2=O)nc2ccccc2c1=O`, the inhibition is -3.32% (inactive).
With `CCOC(=O)c1c(CSC(=N)N)n(C)c2cc(Br)c(OC(C)=O)cc12`, the inhibition was 1.34% (inactive).
In the case of `CCOC(=O)c1c(CSC(=N)N)n(-c2ccccc2)c2cc(Br)c(OC(C)=O)cc12`, the inhibition is -0.53% (inactive).
The value for `O=C(CN=C1NS(=O)(=O)c2ccccc21)OCC(=O)c1cc(F)ccc1F` was -7.99% (inactive).
In the case of `Clc1ccccc1-c1nnc2sc(CCc3ccccc3)nn12`, the inhibition was 5.64% (inactive).
Then `c1ccc(-c2nnc3sc(Cc4cccs4)nn23)cc1`, with 15.9% (inactive).
Consider `c1ccc(OCc2nn3c(-c4ccncc4)nnc3s2)cc1`, for which the inhibition is -8.19% (inactive).
Take `c1ccc(CCc2nn3c(-c4ccncc4)nnc3s2)cc1`: the inhibition was -0.85% (inactive).
`c1csc(Cc2nn3c(-c4ccncc4)nnc3s2)c1`: the inhibition is -11.8% (inactive).
As to `c1coc(-c2nnc3sc(Cc4cccs4)nn23)c1`, the inhibition was -0.74% (inactive).
For the compound `c1ccc(OCc2nn3c(-c4ccccn4)nnc3s2)cc1`, the inhibition is -10.6% (inactive).
With `C1CCC(c2nn3c(-c4n[nH]c5c4CCC5)nnc3s2)CC1`, the inhibition is 9.35% (inactive).
As to `O=C(OCc1nc2ccccc2s1)c1cnccn1`, the inhibition was -4.85% (inactive).
Then `O=C(c1ccc(=O)[nH]n1)N1CCc2ccccc2C1`, with 5.26% (inactive); and `COC(=O)CCSCC(=O)Nc1nnc(C)s1`, with -2.82% (inactive); and `CCN(CC)C(=O)CSc1nnc(-c2ccc(F)cc2)n1N`, with 3.27% (inactive).
The value for `CC(=O)Oc1ccc(C(=O)Nc2cccc(C(=O)c3cccc(NC(=O)c4ccc(OC(C)=O)cc4)c3)c2)cc1` was 74.4% (inactive).
For `COC1=CC(=O)CC(C)C12Oc1cc(OC)cc(OC)c1C2=O` (centres undefined), the inhibition was -7.12% (inactive).
As to `COCCNC(=O)/C(C#N)=C\c1ccc(CNS(=O)(=O)c2ccccc2)o1`, the inhibition is -0.59% (inactive).
In the case of `O=C1c2ccccc2C(O)(c2ncc[nH]2)N1CCc1ccccc1` (centres undefined), the inhibition was -2.48% (inactive).
As to `COc1ccccc1Nc1nc(NCc2ccco2)c2ccccc2n1`, the inhibition was 83.7% (inactive).
On to `Clc1nc(NCc2ccco2)nc(N2CCCCC2)n1`, for which the inhibition was 5.51% (inactive).
`OCCN1CCN(c2nc(NCc3ccco3)c3ccccc3n2)CC1`: the inhibition was -2.39% (inactive).
For the compound `OCCNc1nc(N2CCN(Cc3ccccc3)CC2)nc2ccccc12`, the inhibition is -8.82% (inactive).
For `c1ccc2c(NCC3CCCO3)nc(N3CCCCC3)nc2c1` (centres undefined), the inhibition was 1.41% (inactive).
With `c1ccc(CNc2nc(NCc3ccco3)nc(N3CCOCC3)n2)cc1`, the inhibition is 10.6% (inactive).
On to `CCOCCCNC(=O)c1cc2c(=O)n3cccc(C)c3nc2n1C`, for which the inhibition was 1.27% (inactive).
For `c1ccc(-c2ncc3c(ccc4ccccc43)n2)cc1`, the inhibition was 4.61% (inactive).
For `CCOc1ncccc1C(=O)Nc1ccccc1C(=O)NCc1ccc2c(c1)OCO2`, the inhibition was -0.12% (inactive).
As to `Cc1ccccc1Nc1nc(N)nc(CSc2nnc(C)n2C)n1`, the inhibition was 3.87% (inactive).
In the case of `NC1=NC(c2ccc(Cl)cc2)n2c(nc3ccccc32)N1` (centres undefined), the inhibition was 4.44% (inactive).
Consider `Cc1ccc(C2N=C(N)Nc3nc4ccccc4n32)cc1` (centres undefined), for which the inhibition was -6.16% (inactive).
Take `NC1=NC(c2ccccc2Cl)n2c(nc3ccccc32)N1` (centres undefined): the inhibition is 7.21% (inactive).
As for `CCn1c2ccccc2c2cc(C3N=C(N)Nc4nc5ccccc5n43)ccc21` (centres undefined), the inhibition is -6.84% (inactive).
The value for `Cc1cccc(C2N=C(N)Nc3nc4ccccc4n32)c1` (centres undefined) was -9.29% (inactive).
For `CCOC(=O)C1=C(C)Nc2nc3ccccc3n2C1c1ccccc1` (centres undefined), the inhibition is -9.7% (inactive).
